This passage reports Potency results from PubChem BioAssay AID504333 (National Center for Advancing Translational Sciences (NCATS), 2011).

About 16,000 (4.4%) of roughly 360,000 compounds were called active. Not shown: some 9% with an inconclusive outcome. The call rests on the fitted dose curve; in most records, active means well fitted inhibition curve with a large enough effect; inconclusive means small, poorly fitted or top-dose-only effect; inactive means no such curve, though single readings can be large or run the other way. What follows is part of a selection rich in actives, with near analogues and random picks from the rest. A call without a number means that no potency is given here.
Potency means the concentration at half of the fitted maximal effect.

Chain of Bromodomain adjacent to zinc finger domain protein 2B (Homo sapiens) (Q9UIF8 whole entry, looked up, the tested form may be a part): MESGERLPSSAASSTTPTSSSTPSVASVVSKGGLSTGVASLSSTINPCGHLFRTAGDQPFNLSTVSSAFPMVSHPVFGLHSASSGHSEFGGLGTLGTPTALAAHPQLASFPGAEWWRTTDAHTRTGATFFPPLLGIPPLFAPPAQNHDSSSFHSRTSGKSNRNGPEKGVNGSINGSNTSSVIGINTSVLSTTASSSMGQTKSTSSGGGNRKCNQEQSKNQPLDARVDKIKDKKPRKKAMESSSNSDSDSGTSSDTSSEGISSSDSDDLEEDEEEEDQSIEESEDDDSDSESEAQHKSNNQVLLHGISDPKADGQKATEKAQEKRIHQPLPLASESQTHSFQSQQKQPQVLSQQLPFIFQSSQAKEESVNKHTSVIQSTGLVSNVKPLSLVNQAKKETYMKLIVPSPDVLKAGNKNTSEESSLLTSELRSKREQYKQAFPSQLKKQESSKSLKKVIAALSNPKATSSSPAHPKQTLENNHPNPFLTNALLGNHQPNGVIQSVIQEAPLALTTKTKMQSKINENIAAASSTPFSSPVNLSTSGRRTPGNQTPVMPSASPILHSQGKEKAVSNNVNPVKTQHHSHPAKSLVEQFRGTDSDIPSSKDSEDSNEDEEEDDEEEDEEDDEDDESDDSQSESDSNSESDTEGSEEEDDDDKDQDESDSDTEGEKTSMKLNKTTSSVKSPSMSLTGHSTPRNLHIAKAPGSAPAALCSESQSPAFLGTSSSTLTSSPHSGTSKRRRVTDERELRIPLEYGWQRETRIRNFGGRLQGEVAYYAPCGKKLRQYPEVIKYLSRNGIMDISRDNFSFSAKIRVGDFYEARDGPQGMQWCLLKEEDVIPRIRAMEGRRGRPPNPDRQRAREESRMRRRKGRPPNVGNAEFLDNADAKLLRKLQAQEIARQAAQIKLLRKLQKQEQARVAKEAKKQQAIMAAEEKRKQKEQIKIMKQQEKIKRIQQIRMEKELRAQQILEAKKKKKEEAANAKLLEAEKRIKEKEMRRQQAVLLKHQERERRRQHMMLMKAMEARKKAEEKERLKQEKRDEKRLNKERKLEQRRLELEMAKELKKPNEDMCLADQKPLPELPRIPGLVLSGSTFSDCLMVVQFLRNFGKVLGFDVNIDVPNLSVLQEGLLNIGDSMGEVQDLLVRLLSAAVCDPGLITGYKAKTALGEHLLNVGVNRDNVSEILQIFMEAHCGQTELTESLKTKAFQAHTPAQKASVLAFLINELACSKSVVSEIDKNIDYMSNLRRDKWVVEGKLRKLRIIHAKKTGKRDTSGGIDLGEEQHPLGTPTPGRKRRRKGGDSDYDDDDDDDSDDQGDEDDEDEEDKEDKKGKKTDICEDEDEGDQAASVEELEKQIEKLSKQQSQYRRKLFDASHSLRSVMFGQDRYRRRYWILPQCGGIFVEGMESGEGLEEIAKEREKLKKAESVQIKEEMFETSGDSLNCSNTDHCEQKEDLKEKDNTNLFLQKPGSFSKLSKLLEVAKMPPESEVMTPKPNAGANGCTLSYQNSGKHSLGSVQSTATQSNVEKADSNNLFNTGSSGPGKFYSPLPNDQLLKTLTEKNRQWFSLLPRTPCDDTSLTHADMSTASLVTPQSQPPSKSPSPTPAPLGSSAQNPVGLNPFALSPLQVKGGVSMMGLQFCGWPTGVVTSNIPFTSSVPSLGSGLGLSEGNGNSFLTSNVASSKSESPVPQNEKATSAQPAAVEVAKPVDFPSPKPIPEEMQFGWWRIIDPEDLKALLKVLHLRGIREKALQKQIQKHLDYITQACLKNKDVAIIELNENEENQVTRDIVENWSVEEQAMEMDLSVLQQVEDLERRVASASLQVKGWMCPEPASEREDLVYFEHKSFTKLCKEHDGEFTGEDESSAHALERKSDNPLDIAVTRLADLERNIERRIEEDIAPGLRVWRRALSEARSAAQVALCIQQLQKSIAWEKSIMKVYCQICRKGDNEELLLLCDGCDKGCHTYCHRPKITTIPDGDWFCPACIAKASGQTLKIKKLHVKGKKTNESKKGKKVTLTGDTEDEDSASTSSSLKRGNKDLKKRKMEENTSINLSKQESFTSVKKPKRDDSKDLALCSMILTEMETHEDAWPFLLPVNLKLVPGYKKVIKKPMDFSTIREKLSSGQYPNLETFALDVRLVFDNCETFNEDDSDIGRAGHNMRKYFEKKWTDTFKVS

The assay has as its target Bromodomain adjacent to zinc finger domain protein 2B (Homo sapiens) (UniProt Q9UIF8). The assay can be described thus: qHTS Assay for Inhibitors of BAZ2B. Further: nearly all actives have a fitted effect of over 60% in size. To be noted: AlphaScreen BAZ2B-H3K14Ac peptide displacement; series mostly up to 114 µM. The method, boiled down: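 Inhibition is scored as reduced AlphaScreen emission. The BAZ2B/b-H3(5-23)K14Ac complex (50 nM each) in PBS pH 7.4, 0.01% Tween-20 meets compound (up to 110 uM) for 30 min at RT before bead addition.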
In general terms: Quantitative high-throughput screening tests each substance at several concentrations.
For the molecule `COc1ccc(OCC(=O)Nc2ccc(N3CCC(C)CC3)cc2)cc1`, the Potency result is “inactive”.

On to `CCCCN(CC)CCCNC(=O)c1nn(C)c2c1CSc1ccccc1-2`, for which the Potency result was “inactive”.

Take `COc1ccc(NC(=O)Nc2cccc(-c3noc(C)n3)c2)cc1`: the Potency entry is “inactive”.

`CCc1nnc(NS(=O)(=O)c2ccc(NC(=S)NC(=O)c3cccs3)cc2)s1`: the Potency result was “inactive”.

Turning to `Cc1cccc(C(=O)N2CCc3c([nH]c4ccccc34)C2CC(C)C)n1` (stereo not drawn), the Potency entry was “inactive”.

With `O=C(CN1CCSCC1)N/N=C/c1ccc(F)cc1`, the Potency was 50.1 µM (active).

For the molecule `CCOC(=O)c1c(S(=O)(=O)NCC(=O)Nc2ccc(Cl)c(C(F)(F)F)c2)c(C)n(C)c1C`, the Potency result is “inactive”.

For `C#CC(CCN1CCCCC1)(OC)c1ccccc1` (stereo not drawn), the Potency result is “inactive”.

With `CCc1nn(CC(=O)N2CCN(c3ccc(Cl)cc3)CC2)c(=O)c2cc3occc3n12`, the Potency result is “inactive”.

As to `OC(CNCCc1ccc(Cl)cc1Cl)COc1ccccc1` (stereo not drawn), the Potency was 70.8 µM (active).

For the molecule `CC1CC(=O)Nc2ccccc2N1S(=O)(=O)c1cccs1` (stereo not drawn), the Potency result was “inactive”.

As to `Cc1cc2c(cc3c(SCc4nc(-c5ccccc5)oc4C)nnc(C)n32)o1`, the Potency result is “inactive”.

As for `COc1ccc(C2C(=O)N(C3CCCCCC3)CC(=O)N2CCc2ccc(Cl)cc2)cc1OC` (stereo not drawn), the Potency entry was “inactive”.

With `COc1ccc(C(=O)Nc2ccc3nc(N4CCCCC4)cc(C)c3c2)cc1OC`, the Potency result was “inactive”.

Take `CC1CCN(c2ccc([N+](=O)[O-])cc2C(N)=O)CC1`: the Potency entry is “inactive”.

With `N#Cc1nc(/C=C/c2ccc(F)cc2)oc1NC1CCCCC1`, the Potency result is “inactive”.

On to `Cc1[nH]n(C)c(=O)c1N=Nc1ccc(S(C)(=O)=O)cc1`, for which the Potency result is “inactive”.

For the molecule `Cc1ccc(C)c(N2C(=O)N(Cc3c(F)cccc3Cl)c3ccccc3S2(=O)=O)c1`, the Potency result was “inactive”.

Turning to `CCOc1ccccc1C(=O)NCc1ccc2c(c1)CCN2C(=O)c1ccc(F)cc1`, the Potency entry was “inactive”.

Take `COc1ccccc1NC(=O)CSC1=Nc2ccccc2C2=NC(CC(=O)NCc3cccs3)C(=O)N12` (stereo not drawn): the Potency entry was “inactive”.

As for `CN=C1S/C(=C\c2c(OC)cc(OC)cc2OC)C(=O)N1C`, the Potency entry was “inactive”.

In the case of `CC(=O)Nc1nc(C)c(-c2csc(Nc3ccc(S(N)(=O)=O)cc3)n2)s1`, the Potency result was “inactive”.

`O=C(CSc1nc2c(c(=O)[nH]1)CN(Cc1ccc(F)cc1)CC2)Nc1ccccc1Cl`: the Potency entry was “inactive”.

Consider `Cc1ccc(S(=O)(=O)NCc2nc3nc(C)cc(C)n3n2)cc1`, for which the Potency entry was “inactive”.

`CCc1nc2ccc(C(=O)N3CCN(c4cc(Cl)ccc4C)CC3)cc2nc1CC`: the Potency result was “inactive”.

Regarding `Cc1ccc(NC(=O)COc2ccc(/C=N\NC(=O)c3cccnc3)cc2)cc1C`, the Potency was 56.2 µM (active).

For `CCN(CC)CCNC(=O)c1cc2c(=O)oc3ccc(C)cc3c2s1`, the Potency entry was “inactive”.

As for `CCc1ccc(NC(=O)c2cnc3c(-c4ccccc4)c(C)nn3c2C)cc1`, the Potency entry is “inactive”.

`CCOC(=O)C1=C(C)N=C2c3ccccc3C(=O)C2C1c1ccc(Br)cc1` (stereo not drawn): the Potency was 22.4 µM (active).

As to `COc1ccc(OC)c(CNC(=O)CN2C(=O)CCn3nc(-c4cn(C)c5ccccc45)cc32)c1`, the Potency entry was “inactive”.

As for `Cc1ccccc1CNC(=O)C(=O)NCC(c1cccs1)S(=O)(=O)c1cccs1` (stereo not drawn), the Potency entry was “inactive”.

For `Cc1ccccc1CN1CCC(CNC(=O)c2cc3ccc4cccnc4c3[nH]2)CC1`, the Potency result is “inactive”.

For the molecule `Cc1ccc(NC(=O)CSc2nc(CSc3ccc(C)cc3)cc(=O)[nH]2)cc1`, the Potency entry is “inactive”.

As for `COc1ccc(N2C(=O)C(Cc3ccccc3)NC2=S)cc1` (stereo not drawn), the Potency entry was “inactive”.

Turning to `Cc1cc(C)nc(N/N=C/c2c(CO)cnc(C)c2O)n1`, the Potency was 79.4 µM (active).

`Cc1ccc(/C=C2\SC(=S)N(CCC(=O)Nc3ccc(O)cc3)C2=O)cc1`: the Potency result was “inactive”.

Turning to `CCOC(=O)c1ccc(NC(=O)c2nc[nH]c2C(=O)NCc2ccccc2)cc1`, the Potency entry is “inactive”.

Turning to `Cc1ccc(NC(=O)COC(=O)CCc2nc3ccccc3n2-c2ccccc2)c(C)c1`, the Potency result was “inactive”.

As to `CCN(c1ncnc2c1cnn2-c1ccc(C)cc1)C1CCCCC1`, the Potency entry was “inactive”.

As to `CCn1cc2nc(SCc3ccccc3Cl)n(CCc3ccccc3)c(=O)c2n1`, the Potency entry was “inactive”.

As to `CCc1ccccc1NC(=O)c1sc2nc3c(cc2c1N)CN(Cc1ccccc1)CC3`, the Potency entry was “inactive”.

With `Cc1ccc(OCCCC(=O)Nc2ccc(S(=O)(=O)Nc3cc(C)nc(C)n3)cc2)cc1`, the Potency result was “inactive”.

For `COc1ccc(N2CCN(c3cc(C)nc4nncn34)CC2)cc1`, the Potency entry is “inactive”.

As to `Cc1cccc(N2CCN(C(=O)c3ccc4c(c3)CCN4S(=O)(=O)c3ccccc3)CC2)c1C`, the Potency entry is “inactive”.

In the case of `O=C1c2ccccc2C2=Nc3ccccc3SC(c3ccccc3F)C12` (stereo not drawn), the Potency is 8.91 µM (active).

In the case of `CSCCC(NC(=O)c1ccco1)C(=O)Nc1cc(C)ccn1` (stereo not drawn), the Potency result is “inactive”.

As for `Cc1ccccc1Nc1nc(N)nc(CN2CCN(c3ccccn3)CC2)n1`, the Potency is 50.1 µM (active).

As to `COc1ccc2sc(-c3ccc(N(C)C)cc3)c(C#CCO)c2c1`, the Potency was 89.1 µM (active).

With `COc1ccccc1NC(=O)c1cc(C2CC2)nc2c1c(C)nn2-c1ccc(C)cc1`, the Potency result was “inactive”.

With `COc1cccc2cc(-c3nc(Cl)c4c5c(sc4n3)CC(C)CC5)c(=O)oc12` (stereo not drawn), the Potency entry was “inactive”.

`Cc1ccc(NC(=O)CN2c3ccccc3S(=O)(=O)c3ccccc32)cc1F`: the Potency entry was “inactive”.

For `Cn1c(=O)n(Cc2c(F)cccc2Cl)c(=O)c2c1nc1n2CCN1c1ccc(F)cc1`, the Potency result was “inactive”.

For the molecule `N/C(=N\OC(=O)Cc1ccc([N+](=O)[O-])cc1)c1ccccn1`, the Potency is 50.1 µM (active).

On to `O=C1/C(=C/c2cccs2)SC(=S)N1C1CCS(=O)(=O)C1` (stereo not drawn), for which the Potency was 22.4 µM (active).

`CCCn1c(NC(=O)C23CC4CC(CC(O)(C4)C2)C3)nc2ccccc21`: the Potency entry is “inactive”.

On to `Cc1c(-c2nsc(NC(=O)c3cccc(Cl)c3)n2)nnn1-c1ccccc1C(F)(F)F`, for which the Potency entry was “inactive”.

As for `Cc1ccccc1NC(=O)Cn1cc(C(=O)c2cccs2)c2ccccc21`, the Potency entry was “inactive”.

As for `CCOC(=O)C1CCN(c2ccc(C(=O)O)cc2[N+](=O)[O-])CC1`, the Potency result was “inactive”.

With `O=c1[nH]c2ccccc2n2c(-c3ccccc3)nnc12`, the Potency was 20 µM (active).

Regarding `CCOc1c(OC)cc(C2C(C#N)=C(N)Oc3n[nH]c(-c4ccncc4)c32)cc1OC` (stereo not drawn), the Potency entry was “inactive”.

As for `CCC1CCCCN1C(=O)Cn1c(=O)n(CCCCCC(=O)NCc2ccccc2)c(=O)c2sccc21` (stereo not drawn), the Potency entry is “inactive”.

Consider `Cc1ccc(-c2nnc(Nc3cccc(Br)c3)c3ccccc23)cc1S(=O)(=O)NCC1CCCO1` (stereo not drawn), for which the Potency result was “inactive”.

Regarding `CCc1cc2c(cc(C(=O)OC)n2Cc2nc(-c3ccc(C)cc3)oc2C)s1`, the Potency result is “inactive”.

With `COC(=O)c1cnn(-c2ccc(C(=O)Nc3ccc(OC(F)(F)F)cc3)cc2)c1N`, the Potency entry is “inactive”.

In the case of `CCC1=C/C(=C\c2ccc3c(c2)OCO3)C(=O)S1`, the Potency was 44.7 µM (active).

Consider `COc1ccc(NC(=O)c2ccc3nc(C(C)C)oc3c2)cc1OC`, for which the Potency entry is “inactive”.

As to `CCOC(=O)COc1cc(OCC(=O)OCC)c2c(=O)cc(-c3ccccc3)oc2c1`, the Potency entry was “inactive”.

For `CCN1C(=O)/C(=C2\SC(N3CCCCC3)=NC2=O)c2ccccc21`, the Potency is 39.8 µM (active).
